dFosB act: enhances mouse delta FosB homodimer DNA binding. P13346. purified delta FosB, TAMRA-CDK5 oligo fluorescence polarization; percent of positive-control signal above neutral wells. activation, % at 25 µM. 340,000 tested, 0.99% active. AID 493131;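 active = mean activation above about 17%, with every replicate also reaching it, limit read from the data, passing the limit was not always enough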
Target sequence (P13346 whole entry, looked up): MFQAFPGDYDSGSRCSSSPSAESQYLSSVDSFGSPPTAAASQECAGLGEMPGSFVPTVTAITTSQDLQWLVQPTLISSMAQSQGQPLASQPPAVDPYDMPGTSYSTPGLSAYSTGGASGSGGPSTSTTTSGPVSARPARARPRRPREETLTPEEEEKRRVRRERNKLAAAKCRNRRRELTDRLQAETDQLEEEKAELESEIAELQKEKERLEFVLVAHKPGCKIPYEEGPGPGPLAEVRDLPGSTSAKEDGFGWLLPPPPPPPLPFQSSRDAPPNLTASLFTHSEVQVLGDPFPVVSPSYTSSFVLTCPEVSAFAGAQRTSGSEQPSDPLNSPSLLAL
Rpn11 block: blocks the human proteasome subunit Rpn11 | O00487 | human 26S proteasome, Ub4-pepOG fluorescence polarization; 20S core pre-blocked with epoxomicin | inhibition, % at 20 µM | 360,000 tested, 0.59% active | AID 588493;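 active = inhibition at 20 µM, scaled to each plate's controls, above about 33%, limit read from the data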
TPT1 inhibitor: inhibitors of Candida albicans tRNA 2'-phosphotransferase TPT1; recombinant caTPT1, FP RNA substrate dephosphorylation; 300,000 tested, 0.81% active; inhibition, % at 5 µM; AID 1962;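 active = inhibition above the mean of all tested compounds plus 3 SD, set per screening campaign, cut at about 24% in these data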;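 note: plate controls were DMSO alone for no effect and ferristatin control at 100 nM for full effect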
ZTA counter: ZTA (EBV) inhibition in EBNA-1 counter-screen. P03206. ZTA-DNA binding, fluorescence polarization. inhibition, % at 11 µM. 320,000 tested, 0.15% active. AID 2234; in the data active = inhibition above about 33%
GRIN3A LBD mod: NR3A (human) ligand-binding domain modulation; Tm shift relative to glycine control, % at 25 µM; 340,000 tested, 2.5% active; NR3A LBD differential scanning fluorimetry, Tm shift; 0% = protein alone, 100% = glycine-bound protein;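 active = melting temperature shift of at least 10% of the positive control shift, at one fixed dose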
EBNA-1 inhibitor: blocks EBNA-1 binding to DNA | AID 1950 | EBNA-1 DNA binding, fluorescence polarization | 300,000 tested, 0.34% active | inhibition, % at 14.8 µM; in the data active = inhibition above about 28%
caTPT1 confirm: confirmation of Candida albicans TPT1 inhibitors; inhibition, % at 5 µM; 2,400 tested, 74% active; recombinant caTPT1, fluorescence polarization, RNase T1 coupled; shares compounds with TPT1 inhibitor;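 active = inhibition above the primary screen limit, the mean inhibition of all tested compounds plus 3 SD, cut at about 25% in these data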
RNase T1 counter: RNase T1 inhibition in TPT1 counter-screen | RNase T1 cleavage, fluorescence polarization, 1536-well | shares compounds with TPT1 inhibitor | inhibition, % at 5 µM | 2,400 tested, 83% active;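 active = inhibition above the solvent-only control well mean plus 3 SD, limit set per screening run, cut at about 23% in these data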;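 note: plate controls were DMSO wells with enzyme for no effect and wells without RNase T1 for full effect; inhibitors block cleavage so intact labeled substrate keeps polarization high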
Target sequence (P00651 whole entry, looked up): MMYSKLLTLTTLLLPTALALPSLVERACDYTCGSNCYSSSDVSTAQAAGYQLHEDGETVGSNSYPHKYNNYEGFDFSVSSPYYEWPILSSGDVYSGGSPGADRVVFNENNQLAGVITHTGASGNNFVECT
* = called active by the depositor; . = no result shown. Compounds with a hit are over-represented: about 4.5% of the library has one in this group of screens.

SMILES | dFosB act | Rpn11 block | TPT1 inhibitor | ZTA counter | GRIN3A LBD mod | EBNA-1 inhibitor | caTPT1 confirm | RNase T1 counter
COc1ccc(C2CC(c3cccs3)=NN2c2ccc(C=O)cc2)cc1 (stereo not given) | . | . | 65* | -14 | 4 | 1 | 67* | 72*
O=C(O)c1ccc(N/N=C/C=C/c2ccc([N+](=O)[O-])o2)cc1 | -2 | 33 | 44* | -3 | 12* | -6 | 63* | 72*
COc1ccc(-c2nc(CCl)cs2)cc1OC | 0 | -5 | 1 | -2 | 1 | -1 | . | .
CCCOc1ccc(C(=O)Nc2ccc(S(=O)(=O)N3C[C@@H]4C[C@@H](C3)c3cccc(=O)n3C4)cc2)cc1 | 14 | 5 | . | 16 | 3 | . | . | .
Fc1cccc(-c2cncc(N3CCN(CCN4CCCC4)CC3)n2)c1 | . | -16 | . | . | . | . | . | .
CCN(CC)c1ccc2c(c1)oc(=O)c1c(Cl)cc(=O)oc12 | -5 | -14 | 25* | 4 | 0 | 0 | 37* | 50*
CNc1ccc(Br)cc(C(=O)/C=C/c2ccc(OC)cc2)c1=O | -8 | -9 | 53* | 10 | -2 | 4 | 36* | 46*
O=C(COC(=O)c1ccc(F)cc1Cl)NC1CCCCCCC1 | -10 | -2 | . | . | -1 | . | . | .
COc1ccc(O)c(C(=O)c2cc(C#N)c(=O)n(-c3ccc(Cl)cc3)c2)c1 | -9 | . | 48* | -15 | 0 | -9 | 62* | 60*
COc1ccc(/C=C2\Oc3cc(OC(=O)N4CCOCC4)ccc3C2=O)c(OC)c1 | -9 | 29 | 111* | 16 | 0 | -1 | 44* | 65*
COc1ccc(OC)c(-c2cc(C(=O)Nc3c(C)nn(Cc4ccccc4)c3C)no2)c1 | -4 | 3 | -1 | -10 | 0 | 10 | . | .
COC(=O)Cn1cc(/C=C/c2cc[n+](C)cc2)c2ccccc21 | 2 | . | 35* | -26 | 0 | -2 | 41* | 49*
CC(O)Cn1c(N2CCCC2)nc2c1c(=O)[nH]c(=O)n2C (stereo not given) | -3 | 0 | 0 | -8 | -2 | -8 | . | .
COc1ccc(NC(=O)C2CCCN2C(=O)Oc2ccccc2)cc1 (stereo not given) | -7 | -1 | 47* | -18 | -1 | 1 | 6 | 6
CNc1ccc(Br)cc(C(=O)/C=C/c2ccc3c(c2)OCO3)c1=O | 2 | -6 | 18 | -8 | -2 | 3 | . | .
COc1cc(OC)c(C(=O)O/N=C(\N)c2ccc(C)cc2)cc1OC | 0 | -2 | -2 | -16 | 1 | 2 | . | .
O=C(COc1ccc(F)cc1)N(Cc1ccco1)C1CCS(=O)(=O)C1 (stereo not given) | -8 | -2 | -3 | -5 | 0 | -6 | . | .
COc1cc(/C=C2\SC(=O)N(CC(=O)Nc3ccccc3F)C2=O)cc(Cl)c1O | 3 | 25 | 67* | 3 | -5 | 0 | 81* | 68*
CC(C)(C)NC(=O)C(c1ccc(-c2ccccc2)cc1)N(C[C@H]1CC[C@@H]([C@@H]2CC[C@H](CO)O2)O1)C(=O)c1ccc2ccccc2c1 (stereo not given in full) | -9 | 7 | . | . | 2 | . | . | .
CC(C)C(=O)Nc1ccc(-c2ccc3nncn3n2)cc1 | -9 | 4 | 0 | -14 | 0 | -3 | . | .
CCOc1ccc(NC(=S)NC(=O)/C=C/c2ccco2)cc1 | -1 | 2 | 0 | 0 | -1 | 4 | . | .
COc1ccc(/C=N/NC(=O)CNC(=O)c2ccc3c(c2)OCCO3)c(C(=O)O)c1OC | -3 | 1 | 1 | -12 | 0 | -7 | . | .
O=C(CN1CCN(S(=O)(=O)c2ccc(Br)s2)CC1)N1CCCCC1 | -5 | 10 | . | 2 | 4 | . | . | .
COc1ccc(OC)c(/C=C2\Oc3cc(OCC(=O)N4CCC(C(=O)O)CC4)ccc3C2=O)c1 | -14 | 15 | 29* | 7 | 0 | -2 | 48* | 57*
NSc1nc(N)c2nc(-c3ccccc3)c(-c3ccccc3)nc2n1 | -5 | -1 | -1 | 5 | -3 | -14 | . | .
SMILES | dFosB act | Rpn11 block | TPT1 inhibitor | ZTA counter | GRIN3A LBD mod | EBNA-1 inhibitor | caTPT1 confirm | RNase T1 counter
CC(=O)Nc1ccc(S(=O)(=O)N2CCC(C(=O)NCc3cccnc3)CC2)cc1 | 2 | -6 | 1 | 2 | 1 | 4 | . | .
O=C(O)Cc1sc(NC2CCCCC2)nc1-c1ccc(Cl)cc1 | -6 | . | 137* | 2 | -5 | -1 | 23 | 32*
O=C(Nc1ccccc1)c1cc(S(=O)(=O)N2CCOCC2)cs1 | -6 | 4 | -3 | 6 | 1 | 12 | . | .
CCC(CC)C(=O)Nc1cc(Cl)ccc1C | . | . | 0 | -9 | . | 1 | . | .
CCN(CC)c1ccc(/C=N/N=C(N)N)c(O)c1 | -2 | . | 49* | 0 | 0 | -5 | 93* | 103*
COC(=O)c1ccc2c(c1)C(=O)/C(=C/c1ccc(O)cc1)O2 | 5 | 23 | 28* | -3 | 8 | -2 | 20 | 28*
Cc1cccc(N=Cc2[nH]c3ccc(Br)c(Cl)c3c2O)c1 | -3 | 11 | 112* | 7 | 4 | -17 | 73* | 77*
Cc1ccccc1C(=O)NCCCNC(=O)c1ccccn1 | -3 | 0 | 0 | -9 | 0 | 6 | . | .
O=C(C1CCCN(S(=O)(=O)c2ccccc2)C1)N1CCCCC1 (stereo not given) | 6 | -9 | 2 | 2 | -1 | -4 | . | .
COCCN1C(=O)N(c2cccc(C)c2)C(=O)C1CC(=O)Nc1cc(OC)cc(OC)c1 (stereo not given) | -7 | -2 | 0 | -28 | 0 | 2 | . | .
Cc1ccc(C2NC(=O)c3c(sc4c3CCN(C)C4)N2)o1 (stereo not given) | 2 | -10 | 0 | 11 | 0 | 4 | . | .
O=C1CCCCC1C(O)c1ccc(Cl)cc1 (stereo not given) | . | . | 82* | -3 | . | -12 | 1 | 3
CCCC(C)NC(=O)Cc1ccc(S(=O)(=O)N2CCOCC2)s1 (stereo not given) | 0 | -3 | . | -4 | -1 | . | . | .
CC(=O)NC(Cc1cccc(F)c1)C(=O)NC1CCN(C(=O)Nc2ccc(C)cc2)CC1 (stereo not given) | -2 | -3 | 24* | 9 | -1 | 0 | 8 | 12
COc1ccc(C2C(C#N)=C(N)SC(N)=C2C#N)cc1OC | 1 | . | 103* | 12 | -1 | 9 | 71* | 81*
COc1cccc(/C=C2/CN(C)CC3=C2OC(N)=C(C#N)C3c2cccc(OC)c2)c1 (stereo not given) | -2 | 34 | 40* | -12 | -1 | -4 | 25* | 34*
CN(CC(=O)Nc1ccc(F)cc1)C(=O)C1CCN(C(=O)Nc2ccccc2)CC1 | 0 | -2 | . | -4 | 3 | . | . | .
